Experiment [1] can be described thus: antimalarial activity against Dd2 strain (AID 2302;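 active = growth inhibition above 50% at the single 2 µM test dose, taken to imply half-maximal potency below 2 µM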;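 note: 0% = DMSO untreated growth and 100% = chloroquine plus artemisinin killed control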). Particulars: P. falciparum Dd2 in RBCs, LDH growth readout, 72 h; at 2 µM; stronger effect = higher value.
The nature of experiment [2]: human hepatoma cell viability loss – ATP luminescence, cytotoxicity control for P. falciparum antimalarial project, primary screen (AID 2303;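 active = inhibition above 50%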;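 note: 0% = DMSO wells and 100% = digitonin-killed cells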). The settings on record: HepG2 viability, 24-48 h, at 10 µM, stronger effect = higher value.
For experiment [3], the target named is L-lactate dehydrogenase (Plasmodium falciparum (isolate CDC / Honduras)) (UniProt Q27743). Briefly: PfLDH activity inhibition – cell lysate, 3D7 strain, counter-screen for P. falciparum growth inhibition project (AID 2304).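 Note: 0% = vehicle and 100% = reference inhibitor.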 The settings on record: P. falciparum 3D7 crude extract, LDH APAD/NBT absorbance; at 2 µM; stronger effect = higher value. Background: The purpose of a counterscreen is to sort out artefacts and off-target activity.

A short description of experiment [4]: inhibition of 3D7 malaria parasite growth – strain 3D7 (AID 2306).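 Note: 0% = DMSO wells and 100% = chloroquine plus artemisinin control wells.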 Particulars: P. falciparum 3D7 erythrocytic growth, LDH absorbance, 72 h; at 2 µM; stronger effect = higher value.
Experiment [5] addresses Calcium-dependent protein kinase 1 (Plasmodium falciparum (isolate 3D7)) (UniProt P62344). Briefly: PfCDPK1 kinase inhibitors, biochemical, TCAMS library (AID 1159585; cut-off not given, nearly all actives have IC50 up to about 0.98 µM;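 note: inhibitors leave more ATP so luminescence rises with inhibition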). Particulars: recombinant PfCDPK1, Kinase-Glo ATP depletion luminescence.
The target of experiment [6] is Plasmodium falciparum protein kinase 6 (PK6, PF3D7_1337100) (UniProt Q8IDW1). As to the kind of experiment: PfPK6 kinase inhibitors, biochemical, TCAMS library (AID 1159586). The settings on record: recombinant PfPK6, Kinase-Glo ATP depletion luminescence.
Experiment [7] has as its target Protein kinase 7 (PK7), Plasmodium falciparum 3D7 (PF3D7_0213400) (UniProt Q7YTF7). As to the kind of experiment: inhibition of Plasmodium PK7 catalytic activity – biochemical, TCAMS antimalarial set, Kinase-Glo luminescence (AID 1159587). Particulars: recombinant PfPK7, Kinase-Glo ATP depletion luminescence.
In experiment [8] the target is Calcium-dependent protein kinase 4 (Plasmodium falciparum (isolate 3D7)) (UniProt Q8IBS5). As to the kind of experiment: PfCDPK4 kinase inhibitors, biochemical, TCAMS library (AID 1159588; cut-off not given, nearly all actives have IC50 up to about 0.91 µM). The settings on record: recombinant PfCDPK4, Kinase-Glo ATP depletion luminescence. In general terms: Kinase-Glo reads ATP consumption through a luciferase reaction.

A number with no mark means an inactive call. For part of these data: Measured potencies and affinities stand elsewhere. Activity calls are given as the source filed them. Unless noted, the rule behind the calls is not given here.

Chain of L-lactate dehydrogenase (Plasmodium falciparum (isolate CDC / Honduras)) (Q27743 whole entry, looked up): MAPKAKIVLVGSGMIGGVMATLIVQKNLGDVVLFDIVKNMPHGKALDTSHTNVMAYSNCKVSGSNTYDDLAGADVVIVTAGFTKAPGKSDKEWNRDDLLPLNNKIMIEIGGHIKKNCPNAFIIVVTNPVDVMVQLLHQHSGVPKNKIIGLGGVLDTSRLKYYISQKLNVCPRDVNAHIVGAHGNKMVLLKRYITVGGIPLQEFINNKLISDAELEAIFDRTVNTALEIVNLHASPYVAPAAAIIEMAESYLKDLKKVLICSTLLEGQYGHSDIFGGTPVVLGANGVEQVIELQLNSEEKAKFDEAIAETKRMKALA
Chain of Calcium-dependent protein kinase 4 (Plasmodium falciparum (isolate 3D7)) (Q8IBS5 whole entry, looked up): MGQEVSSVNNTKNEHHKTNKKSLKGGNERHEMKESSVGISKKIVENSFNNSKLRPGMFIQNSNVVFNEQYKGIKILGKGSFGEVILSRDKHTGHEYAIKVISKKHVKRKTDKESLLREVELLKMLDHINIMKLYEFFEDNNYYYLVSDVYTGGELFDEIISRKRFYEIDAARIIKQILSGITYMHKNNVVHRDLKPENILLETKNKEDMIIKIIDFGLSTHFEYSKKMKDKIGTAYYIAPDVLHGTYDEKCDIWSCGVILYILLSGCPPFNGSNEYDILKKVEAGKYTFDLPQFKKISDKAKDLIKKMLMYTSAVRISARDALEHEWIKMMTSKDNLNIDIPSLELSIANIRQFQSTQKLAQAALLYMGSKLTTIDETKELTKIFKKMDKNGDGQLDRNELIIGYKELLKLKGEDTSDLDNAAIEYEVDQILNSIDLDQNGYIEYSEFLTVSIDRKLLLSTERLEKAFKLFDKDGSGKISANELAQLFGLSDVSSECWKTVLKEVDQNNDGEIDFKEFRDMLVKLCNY
Chain of Plasmodium falciparum protein kinase 6 (PK6, PF3D7_1337100) (Q8IDW1 1-305): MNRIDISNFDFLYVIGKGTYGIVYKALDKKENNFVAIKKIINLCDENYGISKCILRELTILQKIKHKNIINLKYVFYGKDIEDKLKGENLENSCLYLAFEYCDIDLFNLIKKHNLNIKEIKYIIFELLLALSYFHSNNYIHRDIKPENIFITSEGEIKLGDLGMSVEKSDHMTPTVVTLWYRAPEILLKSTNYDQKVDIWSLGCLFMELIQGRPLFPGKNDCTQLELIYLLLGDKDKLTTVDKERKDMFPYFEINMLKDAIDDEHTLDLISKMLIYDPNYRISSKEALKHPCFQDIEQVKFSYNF
Chain of Protein kinase 7 (PK7), Plasmodium falciparum 3D7 (PF3D7_0213400) (Q7YTF7 1-343): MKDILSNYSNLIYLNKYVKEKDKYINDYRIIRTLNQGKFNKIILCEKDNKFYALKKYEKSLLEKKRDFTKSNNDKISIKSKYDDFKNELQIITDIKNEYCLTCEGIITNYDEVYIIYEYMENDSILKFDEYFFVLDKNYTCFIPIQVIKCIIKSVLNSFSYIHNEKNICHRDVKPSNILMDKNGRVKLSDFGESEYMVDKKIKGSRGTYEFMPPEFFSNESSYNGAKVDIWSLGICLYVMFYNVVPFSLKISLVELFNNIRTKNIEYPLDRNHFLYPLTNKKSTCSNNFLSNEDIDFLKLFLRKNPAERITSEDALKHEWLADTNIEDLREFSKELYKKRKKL
Chain of Calcium-dependent protein kinase 1 (Plasmodium falciparum (isolate 3D7)) (P62344 whole entry, looked up): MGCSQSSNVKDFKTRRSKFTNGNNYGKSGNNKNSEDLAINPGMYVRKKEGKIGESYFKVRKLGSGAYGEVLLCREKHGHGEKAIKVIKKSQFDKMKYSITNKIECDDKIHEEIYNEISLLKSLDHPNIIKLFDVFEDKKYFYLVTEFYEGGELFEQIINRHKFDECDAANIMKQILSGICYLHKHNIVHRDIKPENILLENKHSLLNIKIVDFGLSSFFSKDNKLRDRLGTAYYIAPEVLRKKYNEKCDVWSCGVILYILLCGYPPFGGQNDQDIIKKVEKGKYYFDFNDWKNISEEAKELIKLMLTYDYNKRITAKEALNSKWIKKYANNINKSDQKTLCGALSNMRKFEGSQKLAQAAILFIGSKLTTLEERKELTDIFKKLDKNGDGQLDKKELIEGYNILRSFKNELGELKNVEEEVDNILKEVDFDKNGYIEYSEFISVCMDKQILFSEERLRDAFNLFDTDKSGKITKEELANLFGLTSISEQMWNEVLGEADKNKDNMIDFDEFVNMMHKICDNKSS

Turning to `Cc1nc2c(s1)c(=O)cc(CCc1cccc(F)c1F)n2CC(=O)N(Cc1ccc(-c2ccc(C(F)(F)F)cc2)cc1)C1CCN(C(C)C)CC1`, the growth inhibition in experiment [1] is 82% (active); in experiment [4], 100% (active). For the same compound, the values for the inhibition in experiment [2] and in experiment [3] were 98% (active) and 0%, respectively. Besides, the outcome in experiment [5], in experiment [6], in experiment [7] and in experiment [8] was inactive.

For `O=C(Nc1cccc(F)c1)N(Cc1ccc(-c2ccc(CN3CCNCC3)cc2)cc1)C1CCN(Cc2ccccc2)CC1`, the growth inhibition was 53% (active) in experiment [1] and 101% (active) in experiment [4]. The inhibition in experiment [2] is 18%; in experiment [3], 0%. Also, the outcome in experiment [5], in experiment [6], in experiment [7] and in experiment [8] was inactive.

As for `C=CCn1cc(C2CCN(CCCCNC(=O)c3sc(-c4ccc(C(F)(F)F)cc4)nc3CO)CC2)c2cc(OC)ccc21`, the growth inhibition is 4% in experiment [1] and 91% (active) in experiment [4]. For the same compound, the inhibition in experiment [2] was 40%; in experiment [3], 4%. Also, the result in experiment [5], in experiment [6], in experiment [7] and in experiment [8] was inactive.

Take `O=S(=O)(NCCN1CCCC1)c1ccc(-c2ccc(CNCc3ccsc3)cc2)cc1F`: the growth inhibition in experiment [1] was 40%; in experiment [4] it was 96% (active). The inhibition was 27% in experiment [2] and 0% in experiment [3]. For the same compound, the outcome in experiment [5], in experiment [6], in experiment [7] and in experiment [8] was inactive.

On to `CO/C(=C\C=C\c1cc2cc(Cl)c(Cl)cc2[nH]1)C(=O)NC1CCN(CCCc2ccccc2)CC1`, for which the growth inhibition was 75% (active) in experiment [1] and 93% (active) in experiment [4]. Also, the inhibition was 59% (active) in experiment [2] and 0% in experiment [3]. In addition, the result in experiment [5], in experiment [6], in experiment [7] and in experiment [8] was inactive.

Regarding `CS(=O)(=O)c1ccccc1CNC(=O)c1ccc(-c2cccc(-c3nc4ccc(C(F)(F)F)cc4[nH]3)c2)cc1`, the values for the growth inhibition in experiment [1] and in experiment [4] were 4% and 91% (active), respectively. Also, the values for the inhibition in experiment [2] and in experiment [3] were 36% and 4%, respectively. Moreover, the result in experiment [5], in experiment [6], in experiment [7] and in experiment [8] was inactive.

For `CN1CCN(CCNc2c3ccccc3nc3ccc4ccccc4c23)CC1`, the growth inhibition in experiment [1] and in experiment [4] was 99% (active) in each case. In addition, the inhibition in experiment [2] is 22%; in experiment [3], -6%. Also, the outcome in experiment [5], in experiment [6], in experiment [7] and in experiment [8] was inactive.

On to `COc1ccc2nccc(N3CCC(NCCNCc4ccc5c(n4)NC(=O)CO5)C3)c2n1` (stereo not drawn), for which the growth inhibition in experiment [1] was 47%; in experiment [4], 100% (active). The inhibition in experiment [2] is 0%; in experiment [3], 3%. Moreover, the outcome in experiment [5], in experiment [6], in experiment [7] and in experiment [8] was inactive.

As to `Clc1ccc2c(NN=Cc3cccs3)ccnc2c1`, the growth inhibition in experiment [1] is 96% (active); in experiment [4], 100% (active). The inhibition in experiment [2] is -4%; in experiment [3], 2%. Also, the result in experiment [5], in experiment [6], in experiment [7] and in experiment [8] was inactive.

Consider `CCCC(C(=O)OCCN(CC)CC)(c1ccc(Cl)cc1)c1ccc(Cl)cc1`, for which the growth inhibition in experiment [1] was 87% (active); in experiment [4], 91% (active). For the same compound, the figures for the inhibition in experiment [2] and in experiment [3] were 7% and 2%, respectively. For the same compound, the outcome in experiment [5], in experiment [6], in experiment [7] and in experiment [8] was inactive.

Turning to `CCC(C)(C)C1CCc2nc(N)nc(N)c2C1` (stereo not drawn), the growth inhibition in experiment [1] was 97% (active); in experiment [4], 95% (active). The inhibition in experiment [2] is 71% (active); in experiment [3], 4%. The outcome in experiment [5], in experiment [6], in experiment [7] and in experiment [8] was inactive.

Consider `CN1CCCC1CNS(=O)(=O)c1ccc(C(=O)NCC2CC2)cc1` (stereo not drawn), for which the growth inhibition in experiment [1] is -7%; in experiment [4] it was 91% (active). The inhibition is 17% in experiment [2] and -1% in experiment [3]. The outcome in experiment [5], in experiment [6], in experiment [7] and in experiment [8] was inactive.

On to `CCOC(=O)c1c(C)n(-c2ccccc2)c2ccc(OC(=O)COc3ccc(Cl)cc3Cl)cc12`, for which the growth inhibition in experiment [1] was 87% (active); in experiment [4], 99% (active). For the same compound, the values for the inhibition in experiment [2] and in experiment [3] were 11% and 3%, respectively. The result in experiment [5], in experiment [6], in experiment [7] and in experiment [8] was inactive.

In the case of `CN(C)CCN(C)Cc1cccc(-c2ccc3c(Nc4ccc(F)cc4Cl)ccnc3c2)c1`, the growth inhibition is 100% (active) in experiment [1] and 101% (active) in experiment [4]. Moreover, the inhibition was 53% (active) in experiment [2] and 0% in experiment [3]. For the same compound, the result in experiment [5], in experiment [6], in experiment [7] and in experiment [8] was inactive.

Turning to `CN1CCN(CCCN(Cc2csc(-c3ccc(CNCc4ccccc4)cc3)n2)S(=O)(=O)c2cccc3cccnc23)CC1`, the figures for the growth inhibition in experiment [1] and in experiment [4] were 32% and 89% (active), respectively. For the same compound, the inhibition in experiment [2] is 5%; in experiment [3] it was 1%. Also, the result in experiment [5], in experiment [6], in experiment [7] and in experiment [8] was inactive.

Regarding `CCCCN(CCCC)CCOc1cc2c(cc1OC)CCN2C(=O)/C=C/c1ccccc1Cl`, the growth inhibition was 31% in experiment [1] and 87% (active) in experiment [4]. The results for the inhibition in experiment [2] and in experiment [3] were 13% and 0%, respectively. Further, the result in experiment [5], in experiment [6], in experiment [7] and in experiment [8] was inactive.

`CCS(=O)(=O)Nc1ccc2[nH]cc(C3CCN(CCC4CCN(C(=O)/C=C/c5ccc(Cl)c(Cl)c5)CC4)CC3)c2c1`: the growth inhibition in experiment [1] is 94% (active); in experiment [4], 99% (active). In addition, the inhibition in experiment [2] is 34%; in experiment [3], -2%. Also, the result in experiment [5], in experiment [6], in experiment [7] and in experiment [8] was inactive.

With `Oc1cc(Nc2ccnc3cc(-c4cccc(CN5CCCCC5)c4)ccc23)c(F)cc1Cl`, the growth inhibition in experiment [1] and in experiment [4] was 101% (active) throughout. Further, the inhibition in experiment [2] is 21%; in experiment [3], -3%. Further, the result in experiment [5], in experiment [6], in experiment [7] and in experiment [8] was inactive.

`O=C(Nc1nccs1)c1cn(-c2ccccc2)nc1-c1ccc(Cl)s1`: the figures for the growth inhibition in experiment [1] and in experiment [4] were 18% and 96% (active), respectively. In addition, the inhibition in experiment [2] was 9%; in experiment [3], 0%. Also, the result in experiment [5], in experiment [6], in experiment [7] and in experiment [8] was inactive.

With `Cc1ccccc1CCNC(=O)c1ccc(N2CCN(c3ccncc3)CC2)nc1`, the figures for the growth inhibition in experiment [1] and in experiment [4] were 20% and 95% (active), respectively. Moreover, the figures for the inhibition in experiment [2] and in experiment [3] were 10% and -3%, respectively. In addition, the outcome in experiment [5], in experiment [6], in experiment [7] and in experiment [8] was inactive.

Regarding `CN(Cc1cccc(F)c1)C1CCCN(c2cc(NC(=O)c3ccccc3)ccn2)C1` (stereo not drawn), the growth inhibition in experiment [1] was 50% (active); in experiment [4] it was 93% (active). The inhibition in experiment [2] is 3%; in experiment [3] it was -3%. For the same compound, the outcome in experiment [5], in experiment [6], in experiment [7] and in experiment [8] was inactive.

One may read the inhibition as the drop in the measured response relative to a control, in per cent.

(Values after PubChem BioAssay.)
